Source: the supplement of paper PMC6555819

Experiments:
Experiment in all cases: PBM binding z-score (relative to random genomic background probes); higher = stronger binding; sequences stand for … in GC…GCGATTGACAGCGTAGAATGAAGG
[1] = tested on: FXR:RXRa (NR concentration 270 nM, RXRa partner concentration 90 nM)
Procedure, shortened: (§1)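 Binding z-scores were set against random background probes. The data came from custom Agilent 4×180K protein-binding microarrays carrying double-stranded probes with 34-nt variable regions, incubated 1 h with ligand-free nuclear receptor dimers. Partner-specific antibodies detected binding, and scanned fluorescence was regression-normalized.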

[2] = tested on: LXRa:RXRa (NR concentration 270 nM, RXRa partner concentration 90 nM)
Procedure, shortened: as §1

[3] = tested on: LXRa homodimer (NR concentration 270 nM)
Procedure, shortened: as §1

[4] = tested on: LXRb:RXRa (NR concentration 270 nM, RXRa partner concentration 90 nM)
Procedure, shortened: as §1

[5] = tested on: LXRb homodimer (NR concentration 270 nM)
Procedure, shortened: as §1

[6] = tested on: PPARa:RXRa (NR concentration 270 nM, RXRa partner concentration 90 nM)
Procedure, shortened: as §1

[7] = tested on: PPARg:RXRa (NR concentration 180 nM, RXRa partner concentration 90 nM)
Procedure, shortened: as §1

[8] = tested on: PPARg:RXRa 270nM:90nM, anti-RXR (NR concentration 270 nM, RXRa partner concentration 90 nM)
Procedure, shortened: as §1

[9] = tested on: PPARg:RXRa 30nM:10nM, anti-RXR (NR concentration 30 nM, RXRa partner concentration 10 nM)
Procedure, shortened: as §1

[10] = tested on: PPARg:RXRa 90nM:30nM, anti-RXR (NR concentration 90 nM, RXRa partner concentration 30 nM)
Procedure, shortened: as §1

[11] = tested on: PPARg:RXRa DBDmut IVT, anti-RXR (DBD mutation: RXRa K156A/R161A, NR concentration 270 nM, RXRa partner concentration 90 nM)
Procedure, shortened: as §1

[12] = tested on: PPARg:RXRa IVT, anti-PPARg (NR concentration 270 nM, RXRa partner concentration 90 nM)
Procedure, shortened: as §1

[13] = tested on: PPARg DBDmut:RXRa IVT, anti-PPARg (DBD mutation: PPARg1 K132A/R137A, NR concentration 270 nM, RXRa partner concentration 90 nM)
Procedure, shortened: as §1

[14] = tested on: PPARg DBDmut IVT, anti-PPARg (DBD mutation: PPARg1 K132A/R137A, NR concentration 270 nM)
Procedure, shortened: as §1

[15] = tested on: PPARg homodimer (NR concentration 180 nM)
Procedure, shortened: as §1

[16] = tested on: PXR:RXRa (NR concentration 270 nM, RXRa partner concentration 90 nM)
Procedure, shortened: as §1

[17] = tested on: PXR homodimer (NR concentration 270 nM)
Procedure, shortened: as §1

[18] = tested on: RARa:RXR (NR concentration 270 nM, RXRa partner concentration 90 nM)
Procedure, shortened: as §1

[19] = tested on: RARa homodimer (NR concentration 270 nM)
Procedure, shortened: as §1

[20] = tested on: RARb:RXRa (NR concentration 270 nM, RXRa partner concentration 90 nM)
Procedure, shortened: as §1

Sequence | PBM binding z-score [1] | PBM binding z-score [2] | PBM binding z-score [3] | PBM binding z-score [4] | PBM binding z-score [5] | PBM binding z-score [6] | PBM binding z-score [7] | PBM binding z-score [8] | PBM binding z-score [9] | PBM binding z-score [10] | PBM binding z-score [11] | PBM binding z-score [12] | PBM binding z-score [13] | PBM binding z-score [14] | PBM binding z-score [15] | PBM binding z-score [16] | PBM binding z-score [17] | PBM binding z-score [18] | PBM binding z-score [19] | PBM binding z-score [20]
GGAACGAGGGCATTCAAGTTGATAGCATGGCGAT | 1.18 | 1.46 | -0.583 | 0.241 | -0.723 | 1.52 | 1.12 | 0.948 | -0.0725 | 0.427 | 2.92 | 2.13 | -0.155 | -0.574 | -0.338 | 2.92 | 0.722 | 0.791 | -0.689 | 1.9
GCTCGGACGACAAGGTCAGAGCTTTGTCCGTAGA | 1.39 | 1.19 | -0.78 | 0.912 | -1.26 | 2 | 0.028 | 0.343 | -0.807 | -0.125 | -0.353 | -0.175 | -1.38 | -1.46 | 0.248 | 1.73 | -0.194 | 2.24 | -0.933 | 2.84
CCTGCTAGGTCAATGGTCAGCAAAAGCAGCTCGC | 2.97 | 2.15 | 0.13 | 1.33 | -0.077 | 3.32 | 4.8 | 5.15 | 2.5 | 4.66 | 4.13 | 3.94 | -0.42 | -0.782 | 0.701 | 0.88 | -0.358 | 1.49 | -0.178 | 3.86
ATCGAAAGGTCGTGATGTGAGTATACAGAAAGGC | 4.54 | 3.48 | 0.378 | 3.08 | 0.626 | 4.67 | 3.21 | 3.2 | 1.34 | 2.34 | -0.177 | 1.63 | 1.58 | 1.08 | 1.07 | 2.71 | 0.368 | 3.38 | 0.598 | 3.68
CGTCCAAGGTCAGCAGGGCAGTGAAAGCGACGTG | 5.27 | 3.24 | -0.203 | 2.34 | -0.623 | 4.47 | 3.08 | 3.74 | 0.535 | 2.52 | 2.44 | 3.13 | -0.138 | -1.04 | 1.69 | 2.25 | 0.00417 | 3.12 | 0.417 | 5.17
GTACCAAGGTGAATAGGTAGTTGATGAGTAGGCG | 0.274 | 0.228 | 0.0287 | 0.0207 | -0.534 | 0.934 | 0.795 | 0.782 | 0.189 | 0.453 | 1.51 | 1.76 | 0.536 | 0.507 | 0.398 | -0.196 | -0.0218 | 0.256 | 0.745 | 1.1
CGTCCAAGGTCTTAGGAGGTCAGTGAAGACAGAT | 1.69 | 3.12 | 0.984 | 2.03 | -0.404 | 2.28 | 0.427 | 1.06 | 0.0477 | 0.43 | 0.587 | 1.31 | -0.3 | -0.454 | 1.17 | 3.07 | 0.796 | 2.15 | -0.152 | 2.46
GCTAGTTGGTCAGTAAAAGTTCACACACCGGTCG | 0.899 | 2.22 | 4.58 | 1.73 | 0.297 | 1.95 | 0.79 | 1.98 | 0.387 | 1.5 | 0.674 | 0.916 | -0.358 | 0.138 | 2.26 | 3.43 | 3.27 | 2.53 | 1.14 | 2.73
CCGACTGGGGCAAAGGTTACCGTACTCAGTACGA | 1.69 | 1.59 | -0.472 | 1.95 | -1.15 | 5.78 | 10.6 | 9.35 | 9.56 | 9.91 | 4.82 | 5.85 | 0.024 | -0.75 | 1.93 | 2.04 | -0.837 | 3.75 | -0.437 | 2.39
TGACAAAGTTCAAAGGTAACGTAAGTATCCACAC | 6.96 | 6.05 | 3.28 | 4.68 | 1.41 | 5.69 | 6.2 | 6.28 | 2.97 | 5.43 | -0.278 | 2.4 | 1.51 | 0.842 | 2.31 | 5.44 | 2.44 | 6.2 | 1.36 | 5.01
CAGCCTATGTCAGGGCCAGTATAGGAGGAACGTT | -0.392 | -0.569 | -0.136 | -0.524 | -0.259 | -0.324 | 0.129 | -0.472 | -0.514 | -0.506 | -0.717 | -0.807 | -1.25 | -0.192 | -0.0188 | -0.63 | -0.46 | -0.507 | -0.292 | 0.105
CCTAGTTGGTCTGGAGGTCACACACCGGATATGA | 3.79 | 4.06 | 3.63 | 3.51 | 0.759 | 4.17 | 2.1 | 3.14 | 0.849 | 2.61 | 0.138 | 2.42 | -0.0171 | 0.512 | 3.95 | 4.72 | 1.81 | 5.16 | 2.41 | 3.59
ACTCGGAGGACAAAGGCCAGAGCTACGCCAGTGA | -0.254 | -0.622 | -0.482 | -1.08 | -0.835 | 0.196 | 1.47 | 2.38 | 0.441 | 1.97 | -0.0476 | -0.304 | -0.91 | -1.31 | -0.117 | -0.788 | -0.627 | -0.794 | -0.32 | 1.44
AGCACGAGGGCACGCTGAGTTGATAGCAGAGTAG | 0.941 | 0.602 | -0.669 | 0.23 | -1.28 | 1.61 | 1.22 | 0.752 | -0.187 | 0.162 | 2.09 | 2.17 | 0.0423 | -0.669 | 0.0355 | 1.32 | 0.313 | 0.919 | -0.335 | 2.59
